# Assay outcomes as filed in PubChem BioAssay.
# Rows were chosen to be rich in hits. Some 14% of all compounds tested hit in one or more screens of this group.
# Shiga toxin inh: Shiga toxin inhibition; Vero cells, Shiga toxin protein synthesis inhibition reporter; inhibition, % at 38.7 µM; 290,000 tested, 9.2% active; AID 2315; in the data active = inhibition mostly above about 28%, no sharp cut-off; inactive = mostly below about 43%; also: 0% is about no effect
# NS1 inh: influenza NS1 inhibition; Potency, µM (doses to about 46.1 µM), without a hit: top-dose activity, positive = more growth; 270,000 tested, 0.4% active; calls by dose curve; also: potency is read from the fitted curve at half-maximal effect; actives are rising curves; nearly all actives have a fitted effect of over 50% in size
#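 A cell-based growth assay was used: compounds that relieve NS1-induced slow growth of budding yeast raise OD600. Assay medium was yeast nitrogen base with ammonium sulphate and -URA supplement, pH 6.0, with 2% galactose.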
# Cycloheximide cs: affects cycloheximide protein synthesis inhibition readout, counter-screen. cell reporter, cycloheximide protein synthesis inhibition counterscreen. max response, %. 300,000 tested, 12% active. AID 2314; in the data active = max response mostly above about 13%, no sharp cut-off; inactive = mostly below about 14%; also: read at 38.3 µM for the half of the compounds with a filed dose; 0% is about no effect
# LmPK inh: inhibitors of Leishmania mexicana pyruvate kinase | AID 1721 | Potency, µM (series often up to 57.5 µM), for the others: at the highest dose activity change, negative = inhibition, hits mostly inhibitors | 290,000 tested, 0.37% active | Q27686 | purified LmPK, Kinase-Glo ATP luminescence, 1 h; also: potency is read from the fitted curve at half-maximal effect; % is scaled to controls: 0 for no effect and ±100 for the full control effect
#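 ATP generated from ADP (0.1 mM) and PEP (0.5 mM) by 0.1 nM LmPK over 1 h at room temperature (pH 7.2 imidazole buffer) was detected by coupled luciferase luminescence. Values were normalized to uninhibited and no-enzyme wells.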
# FBPA Giardia inh: blocks Giardia fructose-bisphosphate aldolase activity; 290,000 tested, 0.71% active; A8B2U2; Potency, µM (highest dose often 59.6 µM), inactives show at the top dose activity, negative = inhibition, hits mostly inhibitors; purified Giardia FBPA; also: potency is read from the fitted curve at half-maximal effect; % is scaled to controls: 0 for no effect and ±100 for the full control effect; nearly all actives have a fitted effect of over 55% in size
# Target sequence (A8B2U2 whole entry, looked up): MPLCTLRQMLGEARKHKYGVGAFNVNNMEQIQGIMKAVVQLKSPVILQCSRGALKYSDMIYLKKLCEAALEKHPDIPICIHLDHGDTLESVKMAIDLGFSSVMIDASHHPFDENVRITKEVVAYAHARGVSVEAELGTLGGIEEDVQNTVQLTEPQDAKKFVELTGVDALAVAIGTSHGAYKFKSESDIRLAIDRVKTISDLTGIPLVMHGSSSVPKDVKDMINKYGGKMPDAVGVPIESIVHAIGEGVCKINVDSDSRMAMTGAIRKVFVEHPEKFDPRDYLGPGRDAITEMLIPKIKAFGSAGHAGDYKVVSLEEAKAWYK
#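 Giardia FBPA (40 nM reagent) was preincubated 10 min at RT with compound (up to 57.5 uM final), then substrate plus GAPDH/TPI/NAD/arsenate coupling system with diaphorase/resazurin was added; resorufin fluorescence (525/598 nm) was read after 20 min.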
# * hit, by the source's call; ? = inconclusive; / = no result shown; + = active, no number; [ ] = dose if it differs, or a comment. Unless noted, calls follow the shape of the dose curve; as a rule, active = well fitted curve in the direction sought with a large enough effect; inconclusive = small, poorly fitted or top-dose-only effect, or another doubt; inactive = no such curve, though single readings can be large; an effect the other way counts as inactive or inconclusive.
SMILES,Shiga toxin inh,NS1 inh,Cycloheximide cs,LmPK inh,FBPA Giardia inh
CCOC(=O)c1ccc(S(=O)(=O)N2CCN(CC(O)COc3cccc(C(C)=O)c3)CC2)cc1 (stereo unspecified),3,-7%,-4,-2%,-26%
Cc1cc(N/N=C\c2ccccc2)nc(-c2ccccc2O)n1,83*,7%,84*,1%,1%
COc1ccc(NC(=O)c2ccc(OC(F)F)cc2)cc1Cl,+,-22%,47*,?,-21%
COCCCNC(=S)N/N=C/c1ccc(OC)cc1,13,0%,10*,-1%,-3%
N/C(=N\OC(=O)c1ccco1)c1cccc(Br)c1,154*,-205%,40*,?,-1%
CC(C)OC(=O)n1c(=S)oc2ccccc21,68*,-115%,44*,9%,-5%
CSc1ccc(/C=N/Nc2cccc(C(=O)O)c2)cc1,+,/,92*,1%,-1%
O=C(O)C(F)(F)C(F)(F)C(F)(F)C(F)(F)C(=O)O,/,8%,/,/,/
CCCCCCCC(=O)OCCOC(=O)CCCCCCC,-6,/,-8,/,4%
O=C(O)Cn1cc(/C=C2\SC(=O)N(c3ccccc3)C2=O)c2ccccc21,32,6%,16*,2%,2%
COc1nc(N)nc2nc[nH]c12,-4,3%,-2,-8%,-30%
c1ccc2sc(N3CCOCC3)nc2c1,53,0%,44*,-25%,5%
COc1ccc(C(=O)CCc2ccccc2)cc1,117*,-11%,43*,-5%,3%
COC(=O)c1ccc(C(NC(=O)OCc2ccccc2)/C(=C/[C@@H](C)C(=O)NCc2ccc(S(C)(=O)=O)cc2)c2cccnc2)cc1 (stereo partly specified),/,/,/,/,7%
O=C(Nc1ccc2oc(-c3ccncc3)nc2c1)c1ccc([N+](=O)[O-])o1,53*,-40%,32*,11%,-3%
Fc1ccc(-c2ncc3ccccn23)cc1,33,0%,33*,10%,-10%
Cc1nc(-c2ccc(Cl)cc2)sc1C1(C)CC(c2ccc(C#N)cc2)=NO1 (stereo unspecified),14,-1%,1,-5%,-1%
Cc1nnc(SCC(=O)NC(C)(C)C)n1NCc1cccc(Br)c1,-7,6%,-4,1%,1%
CN1c2ccccc2C(C)(C)C12C=Nc1c(ccc3ccccc13)O2 (stereo unspecified),99*,-36%,27*,1%,11µM*
O=C(Nc1ccccc1C(=O)OCC(=O)N1CCc2ccccc2C1)c1ccco1,73*,-87%,42*,-4%,-8%
CCC(C)NC(=O)c1ccc2c(Cl)c3c(nc2c1)CCC3 (stereo unspecified),53*,-9%,28*,-8%,-4%
CC(C)CNC(=O)CSc1ccc(Cl)cc1,47,-7%,14*,2%,-3%
COc1ccc(NC2c3ccccc3C(=O)N2c2ccccn2)cc1 (stereo unspecified),45*,-1%,20*,8%,?
CC(=O)c1cn(CC(=O)NCc2ccco2)c2ccccc12,130*,-8%,28,-4%,/
O=[N+]([O-])c1cccc(/C=C/c2nc3ccc([N+](=O)[O-])cc3[nH]2)c1,41,11%,19*,8%,-1%
SMILES,Shiga toxin inh,NS1 inh,Cycloheximide cs,LmPK inh,FBPA Giardia inh
CCC(=O)Nc1ccc(NC(=O)c2c(C)nc3ccccn23)cc1,10,-3%,-4,-8%,-1%
Cc1nc2ccc(NC(=O)c3ccc(N4C(=O)CCC4=O)cc3)cc2s1,1,/,-1,8%,2%
NC(=S)NNC(=O)c1ccccc1Cl,-8,1%,2,0%,-21%
COC1=C(C(=O)c2ccccc2)C(=O)C2(CC=C(C)C)C[C@H](C(=O)OCC(F)(F)F)C(C)(C)[C@@]1(CC=C(C)C)C2=O (tested in a mixture with another compound),/,/,/,/,-2%
CN(C)c1ccc(-c2ccc(C3C4C=CCCC4(C)C(=O)N3Cc3ccccc3)c(F)c2)cc1 (stereo unspecified),18,/,22,/,-5%
Cc1ccc(OCCCCn2cnc3ccccc32)c(C)c1,16,-76%,7,-2%,?
O=C(Cc1ccccc1)NNC1=NS(=O)(=O)c2ccccc21,-9,4%,-4,4%,-2%
CSc1cccc(CNC(=O)C2CCC(=O)N(Cc3cccc(C(F)(F)F)c3)C2)c1 (stereo unspecified),86*,12%,22*,5%,7%
CCOC(=O)N/N=C1/C[C@@H](O)[C@@H](O)[C@@H]2[C@@H]3C(=O)N(CC)C(=O)[C@H]3CC[C@@H]12,/,/,/,/,7%[12.9 µM]
COc1cccc(NC(=O)c2ccc(-c3ccccc3[N+](=O)[O-])o2)c1,37,/,25,-13%,-3%
O=C(Cn1nc(C(F)F)cc1C(F)F)N/N=C/c1ccc2c(c1)OCO2,-10,8%,-4,1%,2%
Oc1ccccc1N=Cc1c(O)ccc2oc3c(c12)CCCC3,10,-67%,8,4%,-10%
Cn1nc(-c2ccc(Cl)cc2)nc2c(=O)n(C)c(=O)nc1-2,22*,-60%,25,1%,-27%
Cc1cc(C)n2nc(C(=O)NCCc3ccccc3)nc2n1,92*,-3%,68*,0%,-6%
CCN1CCc2c(sc(NC(=O)c3ccc(C(=O)c4ccccc4)cc3)c2C(N)=O)C1,-11,-3%,-3,8%,-26%
O=C(O)c1ccccc1C(=O)Nc1ccccc1,-2,-5%,6,4%,-3%
Cc1nn(-c2nc3ccccc3s2)c(N)c1-c1ccc(Cl)cc1,54*,-16%,33*,5%,3%
Nc1ncnc2nn([C@H]3O[C@@H](CO)[C@@H](O)[C@H]3O)nc12,/,-1%,/,/,/
Cc1ccc(-c2nc(SCC(=O)Nc3cc(S(=O)(=O)N4CCCCC4)ccc3Cl)n[nH]2)cc1,3,?,17*,-1%,3%
Cc1ccc(C)c(NC(=O)CSc2nnc(NC(=O)C3CC3)s2)c1,-3,6%,1,10%,2%
Cc1ccc(OS(=O)(=O)c2ccc(N3C(=O)CCC3=O)cc2)cc1,-3,-4%,-4,2%,-10%
CCC(NC(=O)c1cc(COc2ccc(F)cc2Cl)on1)c1ccncc1 (stereo unspecified),-1,-28%,6.4*,8%,16%
CC(=O)Nc1ccc(-c2csc(Nc3cccc(C)n3)n2)cc1,73*,3%,50*,3%,-7%
COC(=O)c1sc(NC(=O)COc2c(C)cccc2C)nc1C,-19,0%,0,-2%,-1%
CCc1ccc(-n2cc(-c3ccc([N+](=O)[O-])cc3)[nH]c2=S)cc1,8,-1%,13,-7%,3%
SMILES,Shiga toxin inh,NS1 inh,Cycloheximide cs,LmPK inh,FBPA Giardia inh
NC(=O)c1ccccc1NC(=O)CSc1nc2ccccc2c(=O)[nH]1,2,6%,-4,-1%,/
CCC(C)NC(=O)c1cc2cc3ccc(OC)cc3nc2o1 (stereo unspecified),39*,5%,30*,0%,-4%
COc1ccc(-n2nc(C(=O)NCC(=O)N3CCC(C(N)=O)CC3)c3ccccc3c2=O)cc1,-8,9%,-2,-4%,13%
CCCCN(CC)C(=O)c1cc2cc3ccc(OC)cc3nc2o1,80*,-15%,27*,-6%,-3%
Cc1ccc(OCCOc2ccc(Br)cc2)c([N+](=O)[O-])n1,154*,-23%,72*,0%,-6%
O=[N+]([O-])c1ccc2c(c1)nc1n2CCN(CC2CCCO2)C1 (stereo unspecified),24,4%,28*,3%,-1%
CCN1CCN(c2cc(C)c3cc(NC(=O)c4cccs4)ccc3n2)CC1,86,1%,21*,-3%,9%
O=C(NCc1ccco1)NCC(F)(F)F,-19,1%,-4,-3%,1%
N#Cc1nc(-c2ccco2)oc1NCc1ccccc1Cl,44,-56%,12*,5%,2%
O=C(Nc1ccc2c(c1)OCO2)c1cnc2n(c1=O)CCS2,49*,2%,29*,-7%,-1%
